In all, about 16,000 compounds went through this assay and about 2,600 (16%) were called active. About 20% were inconclusive and are not listed. A selection follows. Unmarked numbers belong to inactive results. Calls come from the whole dose curve; as a rule, active = well fitted curve in the direction sought with a large enough effect; inconclusive = small, poorly fitted or top-dose-only effect, or effect the other way; inactive = no such curve, though single readings can be large or run the other way.
% is set by controls: 0 for no effect and ±100 for the full control effect.

The target in the test is Cytochrome P450 2D6 (Homo sapiens) (UniProt P10635). Briefly: Cytochrome panel assay with activity outcomes. The settings on record: recombinant CYP, pro-luciferin dealkylation, luminescence, p450-cyp2d6; series mostly up to 57.1 µM; activity, negative = inhibition: at the top concentration.
Chain of Cytochrome P450 2D6 (Homo sapiens) (P10635 whole entry, looked up): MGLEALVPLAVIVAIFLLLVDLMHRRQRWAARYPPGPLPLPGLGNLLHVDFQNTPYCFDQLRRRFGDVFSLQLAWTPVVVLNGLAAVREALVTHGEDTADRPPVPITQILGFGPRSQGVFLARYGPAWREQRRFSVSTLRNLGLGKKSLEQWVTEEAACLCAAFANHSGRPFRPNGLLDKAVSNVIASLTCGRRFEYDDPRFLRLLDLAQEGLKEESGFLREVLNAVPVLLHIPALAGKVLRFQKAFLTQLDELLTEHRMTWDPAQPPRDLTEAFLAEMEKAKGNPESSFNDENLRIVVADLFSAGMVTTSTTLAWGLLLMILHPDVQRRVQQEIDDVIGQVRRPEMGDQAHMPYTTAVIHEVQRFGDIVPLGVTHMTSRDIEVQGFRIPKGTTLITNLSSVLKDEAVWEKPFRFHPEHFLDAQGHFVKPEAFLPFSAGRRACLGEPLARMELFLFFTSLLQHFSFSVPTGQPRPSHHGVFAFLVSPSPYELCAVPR
With `COc1ccc(-c2cc(C(F)(F)F)nc(SCc3cccc(C(=O)O)c3)n2)cc1`, the “activity, negative = inhibition” value is 22.7%.
As for `CCOc1ccccc1Oc1c(C)oc2cc(OC(=O)c3ccco3)ccc2c1=O`, the “activity, negative = inhibition” value is -2.7%.
As to `CCCCN1C(=O)CC(Sc2ccccc2C(=O)O)C1=O` (stereo not drawn), the “activity, negative = inhibition” value was 6.44%.
On the same count and under the same terms, the result for `CCCCN(C)CCCNC(=O)CCn1nc(-c2ccccc2)ccc1=O` reads -27%; that for `CO[C@@H]1COC(=O)[C@H]2CCCN2C(=O)C/C=C\[C@@H](C)[C@H](OC)COC(=O)[C@H]2CCCN2C(=O)C/C=C\[C@H]1C`, 9.95% [at 11.4 µM]; that for `O=C(O)CCCSc1ccccc1`, 0.436% [at 11.4 µM].
Consider `CC(=O)NCCNc1ncncc1-c1ccccc1C(F)(F)F`, for which the “activity, negative = inhibition” value was -20.6%.
As to `CC(C)CN1CC[C@@]2(CCCN(C(=O)c3csnn3)C2)C1`, the AC50 was 0.501 µM (active).
Turning to `Cn1ncc2c(Cl)ncnc21`, the activity, negative = inhibition is 12.3% [at 11.4 µM]. As for `CS(=O)(=O)c1ccc(Cn2c3c(c4cc(F)cc(F)c42)CCC[C@H]3CC(=O)O)cc1`, the “activity, negative = inhibition” value is -11.8%.
`N#CCCn1c(=O)cnc2cnc(N3CCNCC3)nc21`: the “activity, negative = inhibition” value was 1.14%.
Consider `Cn1c(C(N)=O)cnc1Sc1ncc(C(F)(F)F)cc1Cl`, for which the “activity, negative = inhibition” value is -16.3%.
With `O=[N+]([O-])c1ccc2nc(-c3ccccc3)n(OCc3ccc(Cl)cc3)c2c1`, the AC50 is 6.31 µM (active).
Take `N#Cc1c(SCC(N)=O)nsc1SCc1ccccc1Cl`: the “activity, negative = inhibition” value is 5.4%.
In the case of `CC(=O)c1ccc(N2CCC(c3cc(-c4ccc(Cl)cc4)n[nH]3)CC2)c([N+](=O)[O-])c1`, the “activity, negative = inhibition” value was -10.3%.
In the case of `Nc1ccc(C(=O)N/N=C/c2ccccc2)cc1`, the “activity, negative = inhibition” value was 7.05%.
As for `CC(=O)c1ccc(NC(=O)C2(c3ccccc3)CCOCC2)cc1`, the “activity, negative = inhibition” value was -8.6%.
`COc1cccc(-c2noc(Cn3nc(C)c([N+](=O)[O-])c3C)n2)c1`: the “activity, negative = inhibition” value is -13.8%.
For the compound `Cc1c(C(=O)NN2CCN(C)CC2)cccc1[N+](=O)[O-]`, the “activity, negative = inhibition” value is 21%.
Turning to `CC(C)(C)CC(=O)NC(=S)N1CCCCCC1`, the “activity, negative = inhibition” value was 6.83%.
The AC50 is the concentration giving half of the maximal activity seen.
With `CCOc1ccc(C(F)(F)F)cc1NC(C)=O`, the “activity, negative = inhibition” value is -26.1%.
The same measure, in the same setting: the result for `CC1(C)C(=O)C(c2ccccc2)=C2CN3C(=O)N(CCc4ccccc4)C(=O)C3(Cc3ccccc3)C=C21` (stereo not drawn) reads -0.396%; that for `Cc1nonc1NCn1nnc2ccccc21`, 8.37%.
As to `COc1ccc2[nH]cc(CCNc3cc(-c4ccccc4C)ncn3)c2c1`, the half-maximal activity concentration (AC50) is 7.94 µM (active).
Turning to `Cc1ccccc1-c1cc(C(=O)n2cccn2)c2cc(Cl)ccc2n1`, the “activity, negative = inhibition” value is -13.5%.
The same measure, in the same setting: the result for `CC1CN(C(=O)c2cc3c(s2)CCC3)CC(C)O1` (stereo not drawn) reads -0.128%.
On to `Cc1cc(NC(=S)Nc2ccccc2)ccc1Br`, for which the AC50 is 2 µM (active).
`Cc1cccc(N2CCN(CC(=O)Nc3ccc(-n4cnnn4)cc3)CC2)c1C`: the “activity, negative = inhibition” value is 11.1%.
As for `CCOc1ccccc1CNCCN1CCOCC1`, the half-maximal activity concentration (AC50) was 12.6 µM (active).
Turning to `C=CCn1c(SCc2ccc3c(c2)OCO3)nc2scc(-c3ccco3)c2c1=O`, the “activity, negative = inhibition” value is -7.87%.
For `CCOC(=O)C1CN(S(=O)(=O)c2cccc(C(F)(F)F)c2)c2cc(CC(=O)OC)ccc2O1` (stereo not drawn), the “activity, negative = inhibition” value is -21.1%.
For `Cc1cc(C)n(C(=O)CCCCCCCCC(=O)n2nc(C)cc2C)n1`, the “activity, negative = inhibition” value was -12.3%.
`COc1cccc(-c2ccc3ncnc(NC4CCNCC4)c3c2)c1`: the “activity, negative = inhibition” value is -20.1%.
For `C[C@H](c1ccccc1)N1C(=O)[C@H]2[C@@H]3[C@H](O)[C@H](O)CC(=O)[C@H]3CC[C@H]2C1=O`, the activity, negative = inhibition is 4.75% [at 11.4 µM].
As to `Cc1ccccc1C(=O)Oc1ccc(Br)cc1C(=S)N1CCCC1`, the “activity, negative = inhibition” value was -18.1%.
In the case of `O=C(CCn1c(=S)[nH]c2ccccc2c1=O)NCCCN1CCOCC1`, the “activity, negative = inhibition” value is 0.306%.
On to `COC(=O)c1cc2c(ccn2-c2ccc(F)cc2)n1CC(C)C`, for which the “activity, negative = inhibition” value is 13.8%.
As for `CN(C)c1ncc2nc(-c3cccs3)c(=O)n(C[C@H]3CCCO3)c2n1`, the “activity, negative = inhibition” value was 14.3%.
As to `CC(=O)N(/N=C/c1cccc(C)c1)c1nc(-c2ccc(Br)cc2)cs1`, the “activity, negative = inhibition” value is 22.1%.
Same read-out and setting: the result for `Cn1c(SCC(=O)NC2CC2)nnc1-c1cccc(NC(=O)c2ccccc2F)c1` reads -21%.
In the case of `COC(=O)[C@@]1(Cc2ccc(F)cc2)[C@H]2c3cc(C(=O)N4CCCC4)n(Cc4c(CO)[nH]cc(C)c4=O)c3C[C@H]2CN1C(=O)c1ccccc1`, the half-maximal activity concentration (AC50) is 12.6 µM (active).
Turning to `COC(=O)CN1C(=O)S/C(=C/c2ccc(N3CCCCC3)o2)C1=O`, the “activity, negative = inhibition” value is -25.5%.
Turning to `COc1ccc(/C=C(/C(=O)Nc2ccccc2C(=O)NC(C)C)c2ccccc2)cc1`, the “activity, negative = inhibition” value is -25.8%.
Take `Fc1ccc2c(c1)C(c1ccncc1)=NNC(c1ccc(Cl)cc1)=N2`: the AC50 is 0.398 µM (active).
As for `O=C(NCCN1CCN(C(=O)C(c2ccccc2)c2ccccc2)CC1)C(=O)Nc1ccccc1`, the “activity, negative = inhibition” value was -10%.
Regarding `CC[C@@H]1OC(=O)[C@H](C)[C@H](O[C@@H]2C[C@](C)(OC)[C@H](O)[C@H](C)O2)[C@H](C)[C@H](O[C@@H]2O[C@@H](C)C[C@@H](N(C)C)[C@@H]2O)[C@](C)(O)C[C@H](C)[C@@H]2N[C@H](COCCOC)O[C@H]([C@@H]2C)[C@]1(C)O`, the activity, negative = inhibition was 8.43% [at 25.6 µM].
For `Cc1oc(-c2ccccc2Cl)nc1CSCC(=O)NC1CC1`, the “activity, negative = inhibition” value was -21.5%.
For `Cn1c(=O)c2c(n(Cc3ccccc3)c1=O)NC(=O)C2CC(=O)NCc1cccc(Cl)c1` (stereo not drawn), the “activity, negative = inhibition” value is -23.2%.

Values taken from PubChem BioAssay AID1851 (National Center for Advancing Translational Sciences (NCATS), 2009).
